# Data taken from PubChem BioAssay AID1650 (Southern Research Specialized Biocontainment Screening …, 2009).
# Results with a measured potency or affinity are listed apart. Unmarked numbers belong to inactive results. No rule for the calls is given here.
# Experiment: mammalian cell viability reduction – secondary assay, cytotoxicity control for West Nile virus antiviral project, dose response (AID 1650)
# Details: Mammalian host cell viability, cytotoxicity counter-screen; series mostly up to 10 µM; viability: at the top concentration
row,SMILES,viability
1,C=CCn1c(SCc2csc(-c3ccc(Cl)cc3)n2)nnc1-c1ccccc1OC,73% [at 20 µM]
2,Cc1nc([N+](=O)[O-])c(Br)n1CC(=O)c1ccc(Cl)cc1,79.3% [at 20 µM]
3,C[C@H]1[C@H](C)CC[C@]2(C(=O)O)CC[C@]3(C)C(=CC[C@@H]4[C@@]5(C)C[C@@H](O)[C@H](O)C(C)(C)[C@@H]5CC[C@]43C)[C@H]12,103%
4,COc1ccccc1NS(=O)(=O)c1cccc(NC(=O)Nc2ccc(Cl)cc2)c1,70.3% [at 20 µM]
5,Cc1cc(C)cc(OC(=O)CS(=O)c2ccc(C(F)(F)F)cc2[N+](=O)[O-])c1 (centres undefined),91.1%
6,CCCC1(c2ccccc2)NC(=O)N(CC(=O)Nc2sc(-c3ccccc3)cc2C(=O)OCC)C1=O (centres undefined),78.4% [at 20 µM]
7,COc1cc([C@H]2c3[nH]c4ccccc4c3C[C@H]3C(=O)N4[C@@H](c5cc(OC)c(OC)c(OC)c5)c5[nH]c6ccccc6c5C[C@H]4C(=O)N23)cc(OC)c1OC,77.5% [at 20 µM]
8,CN(C)CCNS(=O)(=O)c1ccc(N2CCN(c3ccc(F)cc3)CC2)c([N+](=O)[O-])c1,79.6%
9,C/C(N)=C(/C#N)C(=O)COC(=O)c1cc(-c2ccc(Br)cc2)nc2ccccc12,72.3%
10,COc1ccc(-c2nc(CN3CCC(C(=O)NC4CCN(Cc5ccccc5)CC4)CC3)c(C)o2)cc1OC,86% [at 20 µM]
11,Cc1ccc(Nc2nc(N)c([N+](=O)[O-])c(N3CCCC(C)C3)n2)cc1C (centres undefined),72.2%
12,CC[C@H]1CC2CN3CCc4c([nH]c5c([C@H]6C[C@H]7[C@H](CC)CN(C)[C@@H](Cc8c6[nH]c6ccccc86)[C@H]7C(=O)OC)c(OC)ccc45)C(C(=O)OC)(C2)C13,71.3%
13,CCc1ccc2nc(N(CCCN(C)C)C(=O)c3ccc(S(=O)(=O)N4CCCc5ccccc54)cc3)sc2c1,82.3%
14,O=C(CN1C(=O)/C(=C/c2ccc(C(F)(F)F)cc2)Sc2ccccc21)NCCCN1CCOCC1,84.2%
15,CCOC(=O)c1c(CN2CCN(C)CC2)n(C)c2cc(Br)c(OC)cc12,75.1% [at 20 µM]
16,COC(=O)c1ccc(C(=O)Nc2cc(Cl)ccc2Cl)cc1NC(=O)c1ccccc1C,72.5% [at 20 µM]
17,CCCCN(CC)CCNC(=S)Nc1ccc2nc(N3CCN(C)CC3)cc(C)c2c1,84.8%
18,CN1CCN(CCNC(=O)c2ccc3nc(-c4ccc(F)cc4)c(-c4ccc(F)cc4)nc3c2)CC1,86.1%
19,CCOC(=O)C1(Cc2ccccc2C(F)(F)F)CCN(C2CCN(C(C)C)CC2)CC1,72.2% [at 20 µM]
20,Nc1nonc1-n1nnc(C(=O)N/N=C/c2ccccc2Cl)c1CSc1ccccc1,92.5% [at 20 µM]
21,c1ccc(-c2ccc(-c3[nH]ncc3CN3CCC(N4CCSCC4)CC3)cc2)cc1,88.3% [at 20 µM]
22,CC1CCCC(C)N1CCCNC(=O)c1cc2c(s1)-c1ccccc1OC2 (centres undefined),75.3%
23,O=C(CCCN1C(=O)/C(=C\c2ccccc2)SC1=S)Nc1ccc(O)cc1,72.3% [at 20 µM]
24,Cn1c(N/N=C/c2c[nH]c3ccccc23)nc2ccccc21,80.1%
